CYP2C9 inh: blockers of cytochrome P450 2C9 activity – biochemical, luminescence, ADME assay, primary screen; inhibition, % at 5 µM; 96,000 tested, 20% active; P11712; CYP2C9 Supersomes, luciferin-H conversion; AID 777, 2007;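 active = blocking of liver enzyme CYP2C9 beyond about 50% at 5 µM, limit read from the data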
CYP2C19 activ: human CYP2C19 activators, primary screen, biochemical, luminescence | 96,000 tested, under 10 active | Cytochrome P450 2C19 (Homo sapiens), P33261 | recombinant CYP2C19, luciferin-H EGE luminescence; active compounds read high; 0 = fully inhibited enzyme, 1 = untreated enzyme | activation factor at 5 µM | AID 1025, 2008;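 active = activation factor of at least 2 at 5 µM in the primary screen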;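 also: 0 = wells with 2.5 mM tranylcypromine and 1 = vehicle-only wells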
Target sequence (P33261 whole entry, looked up): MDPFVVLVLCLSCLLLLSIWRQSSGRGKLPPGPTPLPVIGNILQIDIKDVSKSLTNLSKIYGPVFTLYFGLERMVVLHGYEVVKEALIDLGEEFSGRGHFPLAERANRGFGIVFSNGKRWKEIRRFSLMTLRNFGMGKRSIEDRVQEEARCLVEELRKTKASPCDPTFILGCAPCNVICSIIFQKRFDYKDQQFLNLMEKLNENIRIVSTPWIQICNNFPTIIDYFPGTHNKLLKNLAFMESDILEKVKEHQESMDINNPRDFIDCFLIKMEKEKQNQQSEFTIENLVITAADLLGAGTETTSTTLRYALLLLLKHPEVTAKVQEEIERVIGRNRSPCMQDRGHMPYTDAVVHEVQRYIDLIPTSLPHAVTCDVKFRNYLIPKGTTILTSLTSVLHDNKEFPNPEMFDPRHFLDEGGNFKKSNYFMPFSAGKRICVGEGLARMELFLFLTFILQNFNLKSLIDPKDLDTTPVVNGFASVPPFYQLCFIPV
Pyk2 oligo antag: antagonists of Pyk2 self-association, primary screen, Q293 cells, FERM NanoBiT luminescence, HTS | 99,000 tested, 0.83% active | z-score (the deposit names both 25 µM and 10 µM) | AID 1347419, 2020 | active compounds read low | Protein-tyrosine kinase 2-beta (Homo sapiens), Q14289;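 active = Z-score of -3 or lower, scaled per plate to the spread of control and sample wells; inactive = z-score above -3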;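 also: negative z-score means lost luminescence so less FERM oligomerization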
CYP2C9 activ: human CYP2C9 activators, primary screen, biochemical, luminescence. recombinant CYP2C9, luciferin-H conversion; active compounds read high; factor 1 = untreated enzyme, 0 = blocked. activation factor at 5 µM. 96,000 tested, 1.4% active. AID 1024, 2008;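 active = activation factor of 2 or more for CYP2C9 at a 5 µM dose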;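 also: 0 = sulfaphenazole-blocked wells and 1 = vehicle-only wells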
CYP2C19 inhib: blockers of cytochrome P450 2C19 activity – biochemical, luminescence, ADME assay, primary screen | inhibition, % at 5 µM | AID 778, 2007 | 96,000 tested, 21% active | P33261 | CYP2C19 Supersomes, luciferin-H EGE luminescence, 30 min;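 active = CYP2C19 inhibition above a set limit at 5 µM in the primary screen, cut at about 50% in these data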;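 also: plate controls were negative control wells for no effect and 2.5 mM tranylcypromine positive control for full effect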
* = called active by the depositor. A selection: hits, their analogues and other compounds. The true share with any hit is near 28%.

For CC1C(=O)CC(c2ccco2)NC1c1ccco1 (stereo unspecified) the results were CYP2C9 inh -8, CYP2C19 activ 0.3, CYP2C9 activ 1.1 and CYP2C19 inhib 69*.
Cc1occc1C(=O)N1CCN(C(c2ccccc2)c2ccccc2)CC1 was read as CYP2C9 inh 53*, CYP2C19 activ 0.7, Pyk2 oligo antag 0.36, CYP2C9 activ 0.5 and CYP2C19 inhib 35.
Screening COc1cc(/C=N/NC(=O)Cn2nc([N+](=O)[O-])cc2C)cc(Br)c1OCc1ccccc1 returned CYP2C9 inh 74*, CYP2C19 activ 0.4, Pyk2 oligo antag -0.44, CYP2C9 activ 0.3 and CYP2C19 inhib 59*.
CCC(=O)Nc1ccc(NC(=O)CSc2nnnn2-c2cccnc2)cc1C was read as CYP2C9 inh 5, CYP2C19 activ 1, Pyk2 oligo antag 1.6, CYP2C9 activ 1 and CYP2C19 inhib 1.
Screening Cc1ccc(OCCNS(=O)(=O)c2ccc(N3CCCC3=O)cc2)cc1C returned CYP2C9 inh 40, CYP2C19 activ 0.7, Pyk2 oligo antag 1.9, CYP2C9 activ 0.6 and CYP2C19 inhib 30.
`Clc1cccc(CSc2ncn(-c3ccccc3)n2)c1` gave Pyk2 oligo antag -0.06.
For CCOP(=O)(c1ccc(N(C)C)cc1)C(O)c1ccc(Cl)cc1 (stereo unspecified) the results were CYP2C9 inh -10, CYP2C19 activ 0.2, Pyk2 oligo antag 1.5, CYP2C9 activ 1.1 and CYP2C19 inhib 80*.
Screening CCN1N=C(c2cc(Cl)sc2Cl)CSC1=O returned Pyk2 oligo antag -0.31.
For CCCC(=O)N1CCN(c2ccc(NC(=O)c3cc4ccccc4o3)cc2Cl)CC1 the results were CYP2C9 inh 82*, CYP2C19 activ 0.2, Pyk2 oligo antag -2.7, CYP2C9 activ 0.2 and CYP2C19 inhib 81*.
`COc1ccc(CSCCN)cc1Cl` gave CYP2C9 inh 47, CYP2C19 activ 0.4, Pyk2 oligo antag 1.1, CYP2C9 activ 0.5 and CYP2C19 inhib 64*.
Cc1c(NC(=O)CSc2nnc(-c3ccco3)n2-c2ccccc2)c(=O)n(-c2ccccc2)n1C was read as CYP2C9 inh 1, CYP2C19 activ 1, Pyk2 oligo antag 0.23, CYP2C9 activ 1 and CYP2C19 inhib -1.
For COc1ccc(CC(=O)Nc2ccc(-c3nnc(-c4ccccc4)o3)cc2)cc1OC the results were CYP2C9 inh 25, CYP2C19 activ 0.9, Pyk2 oligo antag -0.38, CYP2C9 activ 0.8 and CYP2C19 inhib 14.
`COc1ccc(CCNC(=O)Cn2cnc3c(nnn3Cc3ccccc3F)c2=O)cc1OC` gave Pyk2 oligo antag 0.83.
For CCOc1ccccc1CNS(=O)(=O)c1ccc2[nH]c(=O)sc2c1 the results were CYP2C9 inh 3, CYP2C19 activ 0, Pyk2 oligo antag -0.3, CYP2C9 activ 1 and CYP2C19 inhib 96*.
`CC1CN=C(N(C(=O)Nc2ccccc2)C(C)C)S1` (stereo unspecified) gave Pyk2 oligo antag 0.43.
For Cc1[nH]nc2c1C(c1ccsc1C)C(C#N)=C(N)O2 (stereo unspecified) the results were CYP2C9 inh 10, CYP2C19 activ 0.9, Pyk2 oligo antag 0.48, CYP2C9 activ 0.9 and CYP2C19 inhib 12.
Screening COc1cccc(C2CC(c3ccc(C)cc3)n3ncnc3N2)c1 (stereo unspecified) returned CYP2C9 inh 63*, CYP2C19 activ 0, CYP2C9 activ 0.4 and CYP2C19 inhib 97*.
For COc1cccc(C2C(C#N)=C(N)Oc3cc(C)oc(=O)c32)c1OC (stereo unspecified) the results were CYP2C9 inh 74*, CYP2C19 activ 0.6, Pyk2 oligo antag 0.1, CYP2C9 activ 0.3 and CYP2C19 inhib 44.
COC(=O)c1sc2ccccc2c1-n1cccc1C(=O)C(=O)Nc1ccc(OC)cc1 was read as CYP2C9 inh 101*, CYP2C19 activ 0.6, Pyk2 oligo antag -0.62, CYP2C9 activ 0 and CYP2C19 inhib 42.
For Oc1ccc(/C=N/NC2=NCCCCC2)cc1 the results were CYP2C9 inh 2, CYP2C19 activ 0.9, Pyk2 oligo antag 0.13, CYP2C9 activ 1 and CYP2C19 inhib 9.
Cc1ccc(C(=O)CSc2nnc(CNc3ccc(C)cc3C)n2Cc2ccco2)cc1 was read as CYP2C9 inh 73*, CYP2C19 activ 0.2, Pyk2 oligo antag -0.22, CYP2C9 activ 0.3 and CYP2C19 inhib 75*.
`CC(C)NC(=O)Cn1c(SCC(=O)N2CCCc3ccccc32)nc2ccccc21` gave CYP2C9 inh 85*, CYP2C19 activ 0.4, Pyk2 oligo antag 0.7, CYP2C9 activ 0.2 and CYP2C19 inhib 58*.
CSC(=O)CC(=O)NC(=O)c1ccccc1 was read as CYP2C9 inh 48, CYP2C19 activ 1, Pyk2 oligo antag 0.27, CYP2C9 activ 0.5 and CYP2C19 inhib 1.
Screening COC(=O)c1ccccc1S(=O)(=O)N(Cc1ccco1)Cc1cc2cc(OC)ccc2[nH]c1=O returned CYP2C9 inh 45, CYP2C19 activ 0.3, Pyk2 oligo antag 0.32, CYP2C9 activ 0.5 and CYP2C19 inhib 68*.
For O=C(c1ccc(Br)s1)N1CCN(c2ncccn2)CC1 the results were CYP2C9 inh 80*, CYP2C19 activ 0, Pyk2 oligo antag 0.55, CYP2C9 activ 0.2 and CYP2C19 inhib 98*.
Screening CCCCOc1ccccc1NC(=O)CC1SC(=NCC)N(CC)C1=O (stereo unspecified) returned CYP2C9 inh -14, CYP2C19 activ 0.3, Pyk2 oligo antag -0.68, CYP2C9 activ 1.1 and CYP2C19 inhib 69*.
For O=C(COC(=O)CCNS(=O)(=O)c1cccc(C(F)(F)F)c1)NC(=O)NC1CCCCC1 the results were CYP2C9 inh 79*, CYP2C19 activ 0.3, Pyk2 oligo antag 3.1, CYP2C9 activ 0.2 and CYP2C19 inhib 69*.
For Cc1nn(Cc2ccccc2)c2sc(C(=O)NCc3cccnc3)cc12 the results were CYP2C9 inh 82*, CYP2C19 activ 0.4, Pyk2 oligo antag -0.33, CYP2C9 activ 0.2 and CYP2C19 inhib 62*.
Nc1nc(C(=O)N2CCOCC2)nn1C(=O)c1ccc(Cl)cc1 was read as CYP2C9 inh -2, CYP2C19 activ 1, CYP2C9 activ 1 and CYP2C19 inhib 0.
`COc1nn(C(C)C(=O)N2N=C(C(F)F)CC2(O)C(F)F)cc1[N+](=O)[O-]` (stereo unspecified) gave Pyk2 oligo antag 0.18.
